Screening results: PubChem BioAssay, several laboratories
NADH enzymes: inhibition of NAD/NADH coupling enzymes, library profiling; coupled PK/LDH NADH assays, four targets; AID 774; hit rate 0.02% among 65,000; IC50, µM (doses to about 10 µM), without a hit: top-dose inhibition;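 active = single-dose screening hits from any of four coupled enzyme assays that gave an IC50 when retested across doses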;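 note: the DPM-DC format reads NADH fluorescence rather than 340 nm absorbance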
mHtt clearance: compounds clearing mutant huntingtin protein. HeLa Exon1htt(103Q)mCFP, aggregate imaging; zero = plate's median compound well. inhibition, % at 1.5 µM. hit rate 0.42% among 47,000;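 active = inhibition of aggregate fluorescence above about 70%, also judged a hit by eye on the cell image, limit read from the data, passing the limit was not always enough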;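 note: cells exposed to compound for three days before fixation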
M1 ag: activates the M1 muscarinic receptor. CHO-M1 cells, Fluo-4 calcium fluorescence, agonist mode; hits give high values. B-score at 10 µM. hit rate 3% among 64,000. AID 626;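 active = fluorescence rise, raw or as B-score row- and column-corrected plate score, outside the 99.7% band of its plate's samples, either direction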
Abs 340nm: compound absorbs light at 340 nm; compound absorbance at 340 nm, fold over control; fold change at 10 µM; 65,000 tested, under 10 active;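 active = at 10 µM dose, initial 340 nm absorbance at least 2 fold that of control wells; inactive = change under 2 fold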;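 note: initial absorbance extrapolated from kinetic A340 decline of NADH oxidation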
Autofluor 339: intrinsic fluorescence of library compounds, ex339/em460 – biochemical, MLSMR library, data from DPM-DC assay, artefact control, profiling panel | AID 709 | fluorescence fold increase at 10 µM | hit rate 5.5% among 65,000 | compound autofluorescence, ex339/em460 nm, NADH buffer; hits give high values; 1 = no-compound wells, NADH background;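 active = at 10 µM, mean starting fluorescence two-fold or more over control wells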;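 note: signal is the first read of a kinetic run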
M1 antag: blocks the rat M1 muscarinic receptor response to acetylcholine; hit rate 3.4% among 64,000; B-score at 10 µM; P08482; AID 628; CHO-M1 cells, Fluo-4 calcium, ACh EC80 antagonist mode; hits give low values;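 active = calcium fluorescence response, raw or row-and-column corrected B-score, differing from the plate sample mean either way at a set confidence level, mostly lower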
Target sequence (P08482 whole entry, looked up): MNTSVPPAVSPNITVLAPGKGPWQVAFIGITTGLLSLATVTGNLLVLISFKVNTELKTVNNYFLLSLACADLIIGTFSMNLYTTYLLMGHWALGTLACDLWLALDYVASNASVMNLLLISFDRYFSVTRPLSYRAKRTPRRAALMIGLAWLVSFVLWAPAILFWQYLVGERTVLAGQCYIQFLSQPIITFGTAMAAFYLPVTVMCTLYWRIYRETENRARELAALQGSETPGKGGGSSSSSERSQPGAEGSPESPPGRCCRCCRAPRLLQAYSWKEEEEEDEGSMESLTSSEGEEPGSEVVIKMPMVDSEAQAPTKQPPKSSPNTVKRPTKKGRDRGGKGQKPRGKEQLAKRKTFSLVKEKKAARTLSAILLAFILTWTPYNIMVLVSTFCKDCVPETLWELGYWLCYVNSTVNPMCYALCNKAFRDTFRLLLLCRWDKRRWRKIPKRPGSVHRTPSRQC
M1 antag conf: confirmation of rat M1 muscarinic receptor antagonists. CHO-M1 cells, Fluo-4 calcium, ACh EC80 antagonism; hits give low values. calcium response (max-min fluorescence) at 10 µM. shares compounds with M1 antag. hit rate 43% among 1,700;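 active = calcium response below the same-plate mean of wells given acetylcholine alone at its 80%-effect dose, minus 3 SD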;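 note: raw fluorescence intensity difference in arbitrary instrument units and not normalized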
mGluR4 antag: mGluR4 (human) activity, M1 antagonist secondary assay; CHO-mGluR4 calcium flux, Fluo-4 fluorescence, glutamate EC80; hits give low values; hit rate 0.9% among 1,700; fluorescence response (max-min) at 10 µM; shares compounds with M1 antag;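 active = fluorescence response below the plate's average for near-maximal glutamate wells, less 3 SD of those wells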;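 note: raw unnormalized fluorescence span taken in the window right after glutamate addition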
* = called active by the depositor; · = no result shown. A selection: hits, their analogues and other compounds. The true share with any hit is near 9.3%.

SMILES	NADH enzymes	mHtt clearance	M1 ag	Abs 340nm	Autofluor 339	M1 antag	M1 antag conf	mGluR4 antag
Cc1ccc(-c2csc(NC(=O)CSc3ncn(-c4ccccc4)n3)n2)cc1	7%	-6	0.21	1.1	1.1	0.51	·	·
COC(=O)Nc1nnc(Cc2ccccc2)s1	7%	50	0.13	1.1	1.1	-17*	593	259
O=C(Cn1cnc2ccccc21)NC(c1ccccc1)c1ccccc1	·	-10	·	·	·	·	·	·
COc1ccc(NC(=O)c2ccccc2NC(=O)C2CCCO2)cc1 (configuration not stated)	1%	66	0.49	1	1.1	0.97	·	·
Clc1ccc(CSC2=NCCCN2)cc1Cl	4%	·	0.1	1	1.1	-4*	355*	213
COc1ccc(C2C(C(=O)N3CCN(C)CC3)c3ccccc3C(=O)N2C2CCCCC2)cc1 (configuration not stated)	0%	40	0.091	1	1.1	-0.59	·	·
COc1ccc(C2C(C#N)=C(/N=C/N3CCN(C)CC3)OC3=C2C(=O)CC(C)(C)C3)cc1OC (configuration not stated)	2%	·	-0.75	1.1	1	0.0015	·	·
Cn1c(CCN2CCOCC2)nc2cc(NC(=O)COc3ccccc3)ccc21	4%	15	-0.2	0.98	1.1	-3.7*	581	174
Cc1ccc(C)c(N2C(=O)CC(N3CCN(Cc4ccc5c(c4)OCO5)CC3)C2=O)c1 (configuration not stated)	0%	·	-0.59	1	1.1	-2.9*	542*	178
Cc1nc(-c2ccccc2O)n(-c2ccccc2)n1	·	23	·	·	·	·	·	·
CCOC(=O)CC(=O)CSc1[nH]c(=O)cc(C)c1C#N	3%	·	0.42	1	1.1	-0.041	·	·
COc1ccccc1N1CCN(CC(O)COc2ccc3c(c2)CCC3)CC1 (configuration not stated)	·	-6	·	·	·	·	·	·
Cc1nc2sccn2c(=O)c1CCN1CCC(=C(c2ccc(F)cc2)c2ccc(F)cc2)CC1	2%	·	-0.015	0.98	1.1	-5.1*	324*	292
CCOC(=O)Cc1csc(NC(=O)CCc2ccc(S(=O)(=O)N3CCOCC3)cc2)n1	4%	-26	0.66	0.99	1.1	-3.1*	571	216
CS(=O)(=O)c1ccc2nc(NC(=O)CN3CCN(Cc4ccccc4)CC3)sc2c1	5%	-69	-0.79	1.1	1.1	-2.5*	567	232
O=C1c2ccccc2C(=O)N1CCOCCN1C(=O)c2ccccc2C1=O	4%	50	0.45	1	1.1	-3.3*	687	242
CCCCSc1nc2c(cnn2-c2ccc(F)cc2)c(=O)[nH]1	2%	48	0.039	1	1	-2.9*	643	155
Cc1onc(-c2c(Cl)cccc2Cl)c1C(=O)Nc1ccc2c(c1)OCCO2	0%	-12	-0.63	1.1	1.1	-3.1*	424*	235
Cc1cc(-c2nnc3sc(C4CCCCC4)nn23)n[nH]1	3%	-2	-0.075	1	1.1	-0.13*	518	214
CCCSc1nnc(C(C)C)n1N	·	17	·	·	·	·	·	·
CCN1C=CC2=C(C#N)C(N)C(C#N)(C#N)C(c3ccccc3C(F)(F)F)C2C1 (configuration not stated)	·	-98	·	·	·	·	·	·
COc1ccc(S(=O)(=O)N2CCN(C3CCN(Cc4ccccc4)CC3)CC2)cc1	6%	-30	0.81	1	1.1	-11*	189*	211
Cc1ccc2[nH]c3c(c2c1)CN(C(=O)CN1CCSCC1)CC3	3%	31	1.4	1	1.2	-3.1*	476	223
COc1ccc(CCN2C(=O)CC(C(N)=O)SC2=Nc2ccccc2)cc1OC (configuration not stated)	7%	-31	0.85	0.96	1.1	0.66	·	·
